Data as given in paper PMC7862700, “An all-to-all approach to the identification of sequence-specific readers for epigenetic DNA modifications on cytosine”.

Experiments:
Assay in all cases: DAPPL (digital affinity profiling via proximity ligation, sequencing); 10 mM Tris-HCl pH 7.5, 50 mM NaCl, 1 mM DTT, 4% glycerol, room temperature, 30 min; GST-TFs on glutathione beads, 16-mer random dsDNA library, 0.1% formaldehyde crosslink after washing; high values mean tight binding
FLI1 = molecular target: T1, FLI1 (Homo sapiens, UniProt Q01543 1-452); details: protein: recombinant; tags: N-terminal GST; dsDNA, one strand shown
T1 sequence: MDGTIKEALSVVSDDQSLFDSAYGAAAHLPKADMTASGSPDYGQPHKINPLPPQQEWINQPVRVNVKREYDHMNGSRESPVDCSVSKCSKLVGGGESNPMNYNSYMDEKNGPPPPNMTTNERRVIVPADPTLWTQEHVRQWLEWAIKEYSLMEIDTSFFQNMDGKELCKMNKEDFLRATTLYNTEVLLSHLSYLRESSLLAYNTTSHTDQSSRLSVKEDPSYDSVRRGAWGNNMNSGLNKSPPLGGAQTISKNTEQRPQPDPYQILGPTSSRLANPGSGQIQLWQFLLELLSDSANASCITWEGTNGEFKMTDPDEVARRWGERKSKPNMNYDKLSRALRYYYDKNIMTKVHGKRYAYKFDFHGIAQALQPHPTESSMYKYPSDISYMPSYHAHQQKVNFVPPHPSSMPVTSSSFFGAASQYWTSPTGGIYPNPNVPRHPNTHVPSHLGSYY
Method in brief: (§1)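 A tag-only sample was pooled with DNA-barcoded human transcription factors that had been expressed in yeast as GST fusions and captured on glutathione beads. The pools were incubated for 30 min at room temperature with 200 nmole of a random double-stranded 16-mer DNA library in Tris/NaCl/DTT/glycerol buffer, then washed, crosslinked with 0.1% formaldehyde, proximity-ligated (BsaI/T4 ligase, 1 h, 37 °C), PCR-amplified and sequenced on an Illumina NextSeq500. Binding signal is each hexamer's read frequency for a factor divided by its frequency for the tag-only sample.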

ELK1 = molecular target: T2, ELK1 (Homo sapiens, UniProt P19419 1-428); details: protein: recombinant; tags: N-terminal GST; dsDNA, one strand shown
T2 sequence: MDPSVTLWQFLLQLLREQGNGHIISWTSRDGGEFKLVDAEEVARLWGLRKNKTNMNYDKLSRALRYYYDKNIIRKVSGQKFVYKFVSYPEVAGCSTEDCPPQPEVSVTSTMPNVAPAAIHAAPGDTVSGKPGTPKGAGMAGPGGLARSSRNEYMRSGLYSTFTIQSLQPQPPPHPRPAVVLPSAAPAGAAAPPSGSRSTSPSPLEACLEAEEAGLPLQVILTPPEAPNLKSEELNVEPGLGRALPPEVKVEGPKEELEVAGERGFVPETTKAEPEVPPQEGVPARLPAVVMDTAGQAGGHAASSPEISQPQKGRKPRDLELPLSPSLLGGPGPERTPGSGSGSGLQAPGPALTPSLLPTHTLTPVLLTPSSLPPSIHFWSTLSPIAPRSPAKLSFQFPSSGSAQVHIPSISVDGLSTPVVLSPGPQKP
Method in brief: as §1

GABPA = molecular target: T3, GABPA (Homo sapiens, UniProt Q06546 1-454); details: protein: recombinant; tags: N-terminal GST; dsDNA, one strand shown
T3 sequence: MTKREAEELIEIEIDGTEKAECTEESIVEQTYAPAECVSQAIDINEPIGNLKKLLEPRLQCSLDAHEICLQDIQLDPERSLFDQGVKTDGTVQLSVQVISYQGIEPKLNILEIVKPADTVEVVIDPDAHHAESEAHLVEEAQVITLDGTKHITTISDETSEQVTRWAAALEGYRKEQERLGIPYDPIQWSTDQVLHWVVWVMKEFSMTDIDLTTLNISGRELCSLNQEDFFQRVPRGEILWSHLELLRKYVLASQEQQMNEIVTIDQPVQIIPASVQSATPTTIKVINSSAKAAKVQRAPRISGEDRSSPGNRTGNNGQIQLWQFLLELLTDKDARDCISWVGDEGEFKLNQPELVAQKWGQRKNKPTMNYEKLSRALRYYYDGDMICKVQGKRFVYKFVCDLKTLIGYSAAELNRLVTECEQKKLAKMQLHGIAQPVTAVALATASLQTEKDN
Method in brief: as §1

ERG = molecular target: T4, ERG (Homo sapiens, UniProt P11308 1-479); details: protein: recombinant; tags: N-terminal GST; dsDNA, one strand shown
T4 sequence: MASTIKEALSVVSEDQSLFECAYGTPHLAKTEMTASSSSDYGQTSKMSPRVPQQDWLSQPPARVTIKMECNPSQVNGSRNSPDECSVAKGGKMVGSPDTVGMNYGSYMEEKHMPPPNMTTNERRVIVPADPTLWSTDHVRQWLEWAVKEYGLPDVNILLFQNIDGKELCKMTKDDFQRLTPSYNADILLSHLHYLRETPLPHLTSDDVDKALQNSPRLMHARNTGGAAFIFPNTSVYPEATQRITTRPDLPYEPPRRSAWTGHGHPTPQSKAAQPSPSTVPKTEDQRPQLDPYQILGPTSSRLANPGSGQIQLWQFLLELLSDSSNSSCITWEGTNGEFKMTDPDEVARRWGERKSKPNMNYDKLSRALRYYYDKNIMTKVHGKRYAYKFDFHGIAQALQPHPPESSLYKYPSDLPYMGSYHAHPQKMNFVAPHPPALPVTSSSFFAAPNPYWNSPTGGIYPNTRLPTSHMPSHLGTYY
Method in brief: as §1

ELF1 = ELF1 (Homo sapiens, UniProt P32519 1-619); details: protein: recombinant; tags: N-terminal GST; dsDNA, one strand shown
Method in brief: as §1

EHF = molecular target: T5, EHF (Homo sapiens, UniProt Q9NZC4 1-300); details: protein: recombinant; tags: N-terminal GST; dsDNA, one strand shown
T5 sequence: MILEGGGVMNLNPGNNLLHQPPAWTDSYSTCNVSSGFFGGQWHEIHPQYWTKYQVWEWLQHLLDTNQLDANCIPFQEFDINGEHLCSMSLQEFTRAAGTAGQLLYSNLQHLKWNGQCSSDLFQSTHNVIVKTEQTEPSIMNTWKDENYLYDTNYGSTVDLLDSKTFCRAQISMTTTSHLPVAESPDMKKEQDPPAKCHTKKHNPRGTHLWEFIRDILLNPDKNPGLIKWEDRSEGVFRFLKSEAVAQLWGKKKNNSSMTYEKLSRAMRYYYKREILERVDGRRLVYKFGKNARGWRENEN
Method in brief: as §1

SPI1 = SPI1 (Homo sapiens, UniProt P17947 1-270); details: protein: recombinant; tags: N-terminal GST; dsDNA, one strand shown
Method in brief: as §1

SPIB = SPIB (Homo sapiens, UniProt Q01892 1-262); details: protein: recombinant; tags: N-terminal GST; dsDNA, one strand shown
Method in brief: as §1

ELK3 = molecular target: T6, ELK3 (Homo sapiens, UniProt P41970 1-407); details: protein: recombinant; tags: N-terminal GST; dsDNA, one strand shown
T6 sequence: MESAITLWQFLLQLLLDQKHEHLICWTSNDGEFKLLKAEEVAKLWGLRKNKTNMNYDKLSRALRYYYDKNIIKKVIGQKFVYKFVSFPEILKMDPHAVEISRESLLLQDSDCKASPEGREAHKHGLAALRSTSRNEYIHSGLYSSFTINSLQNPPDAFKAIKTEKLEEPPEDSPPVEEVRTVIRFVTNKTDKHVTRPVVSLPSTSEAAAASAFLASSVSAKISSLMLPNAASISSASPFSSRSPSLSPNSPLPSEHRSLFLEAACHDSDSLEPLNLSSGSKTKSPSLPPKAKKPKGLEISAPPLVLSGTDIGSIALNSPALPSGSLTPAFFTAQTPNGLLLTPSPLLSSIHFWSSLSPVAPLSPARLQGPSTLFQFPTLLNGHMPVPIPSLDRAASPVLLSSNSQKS
Method in brief: as §1

FEV = molecular target: T7, FEV (Homo sapiens, UniProt Q99581 1-238); details: protein: recombinant; tags: N-terminal GST; dsDNA, one strand shown
T7 sequence: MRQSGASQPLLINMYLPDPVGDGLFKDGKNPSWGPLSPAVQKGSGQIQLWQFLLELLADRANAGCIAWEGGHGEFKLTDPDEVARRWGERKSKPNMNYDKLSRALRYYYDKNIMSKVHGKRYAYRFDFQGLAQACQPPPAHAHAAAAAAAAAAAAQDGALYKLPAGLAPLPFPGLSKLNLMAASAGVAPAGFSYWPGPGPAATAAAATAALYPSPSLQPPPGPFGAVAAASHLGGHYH
Method in brief: as §1

ETV5 = ETV5 (Homo sapiens, UniProt P41161 1-510); details: protein: recombinant; tags: N-terminal GST; dsDNA, one strand shown
Method in brief: as §1

HSF1 = HSF1 (Homo sapiens, UniProt Q00613 1-529); details: protein: recombinant; tags: N-terminal GST; chain copies: 3; dsDNA, one strand shown
Method in brief: as §1

ELF4 = ELF4 (Homo sapiens, UniProt Q99607 1-663); details: protein: recombinant; tags: N-terminal GST; dsDNA, one strand shown
Method in brief: as §1

ELK4 = molecular target: T8, ELK4 (Homo sapiens, UniProt P28324-2 1-405); details: protein: recombinant; tags: N-terminal GST; dsDNA, one strand shown
T8 sequence: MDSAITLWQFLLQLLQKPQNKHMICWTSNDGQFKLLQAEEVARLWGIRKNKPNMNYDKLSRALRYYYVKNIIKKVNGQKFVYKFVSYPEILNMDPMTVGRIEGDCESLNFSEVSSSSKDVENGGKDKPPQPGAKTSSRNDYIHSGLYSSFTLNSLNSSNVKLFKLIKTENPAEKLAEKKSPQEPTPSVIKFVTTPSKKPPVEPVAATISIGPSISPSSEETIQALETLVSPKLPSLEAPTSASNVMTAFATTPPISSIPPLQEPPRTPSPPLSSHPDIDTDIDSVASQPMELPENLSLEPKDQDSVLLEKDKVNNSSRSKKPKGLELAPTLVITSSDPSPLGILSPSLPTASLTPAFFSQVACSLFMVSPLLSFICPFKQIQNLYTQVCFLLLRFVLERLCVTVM
Method in brief: as §1

ETV2 = molecular target: T9, ETV2 (Homo sapiens, UniProt O00321 1-342); details: protein: recombinant; tags: N-terminal GST; dsDNA, one strand shown
T9 sequence: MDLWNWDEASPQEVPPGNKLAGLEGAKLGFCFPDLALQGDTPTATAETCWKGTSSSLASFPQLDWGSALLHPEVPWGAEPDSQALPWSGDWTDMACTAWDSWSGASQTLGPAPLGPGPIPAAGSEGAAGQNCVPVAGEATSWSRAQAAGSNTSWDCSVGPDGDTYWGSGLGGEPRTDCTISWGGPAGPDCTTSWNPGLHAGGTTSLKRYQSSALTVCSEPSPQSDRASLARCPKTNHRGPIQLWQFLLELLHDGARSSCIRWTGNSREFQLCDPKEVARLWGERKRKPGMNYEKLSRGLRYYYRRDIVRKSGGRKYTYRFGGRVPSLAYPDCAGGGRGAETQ
Method in brief: as §1

ELF3 = molecular target: T10, ELF3 (Homo sapiens, UniProt P78545 1-371); details: protein: recombinant; tags: N-terminal GST; dsDNA, one strand shown
T10 sequence: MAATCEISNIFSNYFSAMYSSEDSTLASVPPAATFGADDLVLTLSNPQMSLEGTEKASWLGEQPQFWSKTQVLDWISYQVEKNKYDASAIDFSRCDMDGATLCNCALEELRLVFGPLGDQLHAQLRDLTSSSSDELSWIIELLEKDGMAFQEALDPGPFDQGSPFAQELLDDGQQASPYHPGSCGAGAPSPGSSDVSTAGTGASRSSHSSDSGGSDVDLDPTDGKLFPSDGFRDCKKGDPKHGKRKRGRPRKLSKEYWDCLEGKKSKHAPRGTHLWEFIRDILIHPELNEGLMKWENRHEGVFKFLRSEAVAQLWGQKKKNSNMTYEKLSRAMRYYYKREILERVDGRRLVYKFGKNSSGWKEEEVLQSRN
Method in brief: as §1

CRX = CRX (Homo sapiens, UniProt O43186 1-299); details: protein: recombinant; tags: N-terminal GST; dsDNA, one strand shown
Method in brief: as §1

ETV1 = ETV1 (Homo sapiens, UniProt P50549 1-477); details: protein: recombinant; tags: N-terminal GST; dsDNA, one strand shown
Method in brief: as §1

Sequence of SPIB (Q01892 whole entry): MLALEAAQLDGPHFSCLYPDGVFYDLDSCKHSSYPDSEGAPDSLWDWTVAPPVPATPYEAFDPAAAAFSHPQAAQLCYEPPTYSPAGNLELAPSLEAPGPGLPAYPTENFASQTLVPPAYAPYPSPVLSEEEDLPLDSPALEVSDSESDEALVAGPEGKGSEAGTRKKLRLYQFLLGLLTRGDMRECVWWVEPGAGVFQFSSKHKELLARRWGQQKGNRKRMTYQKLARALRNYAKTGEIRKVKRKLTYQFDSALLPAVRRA
Sequence of ELF1 (P32519 whole entry): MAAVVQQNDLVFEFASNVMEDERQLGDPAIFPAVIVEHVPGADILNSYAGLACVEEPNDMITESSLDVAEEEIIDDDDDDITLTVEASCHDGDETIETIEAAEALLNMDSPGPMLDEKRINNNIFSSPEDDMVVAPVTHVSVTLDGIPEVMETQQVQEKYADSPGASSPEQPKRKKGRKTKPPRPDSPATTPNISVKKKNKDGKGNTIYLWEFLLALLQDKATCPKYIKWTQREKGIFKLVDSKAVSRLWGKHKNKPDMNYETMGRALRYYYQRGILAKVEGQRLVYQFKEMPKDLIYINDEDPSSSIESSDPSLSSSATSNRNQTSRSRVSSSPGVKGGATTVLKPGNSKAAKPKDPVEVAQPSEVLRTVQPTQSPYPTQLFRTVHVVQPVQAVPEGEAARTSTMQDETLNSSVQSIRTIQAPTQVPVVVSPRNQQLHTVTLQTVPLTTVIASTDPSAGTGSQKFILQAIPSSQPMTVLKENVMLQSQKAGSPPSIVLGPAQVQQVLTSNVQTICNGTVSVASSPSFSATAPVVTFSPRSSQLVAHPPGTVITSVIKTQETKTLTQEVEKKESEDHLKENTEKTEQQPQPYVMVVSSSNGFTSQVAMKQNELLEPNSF
Sequence of ETV1 (P50549 whole entry): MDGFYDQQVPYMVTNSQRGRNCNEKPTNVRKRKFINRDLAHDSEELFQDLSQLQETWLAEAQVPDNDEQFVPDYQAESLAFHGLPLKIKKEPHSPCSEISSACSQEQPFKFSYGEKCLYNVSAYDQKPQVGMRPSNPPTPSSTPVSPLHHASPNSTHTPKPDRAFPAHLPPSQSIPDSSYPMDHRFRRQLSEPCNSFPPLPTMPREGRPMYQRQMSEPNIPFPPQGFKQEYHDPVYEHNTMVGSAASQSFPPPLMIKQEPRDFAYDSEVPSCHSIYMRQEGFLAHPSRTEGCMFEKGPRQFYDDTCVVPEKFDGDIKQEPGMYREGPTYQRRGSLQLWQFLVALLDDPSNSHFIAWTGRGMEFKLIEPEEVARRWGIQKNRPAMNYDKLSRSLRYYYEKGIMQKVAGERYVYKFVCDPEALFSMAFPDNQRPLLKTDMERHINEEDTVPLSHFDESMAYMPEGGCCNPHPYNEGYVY
Sequence of ELF4 (Q99607 whole entry): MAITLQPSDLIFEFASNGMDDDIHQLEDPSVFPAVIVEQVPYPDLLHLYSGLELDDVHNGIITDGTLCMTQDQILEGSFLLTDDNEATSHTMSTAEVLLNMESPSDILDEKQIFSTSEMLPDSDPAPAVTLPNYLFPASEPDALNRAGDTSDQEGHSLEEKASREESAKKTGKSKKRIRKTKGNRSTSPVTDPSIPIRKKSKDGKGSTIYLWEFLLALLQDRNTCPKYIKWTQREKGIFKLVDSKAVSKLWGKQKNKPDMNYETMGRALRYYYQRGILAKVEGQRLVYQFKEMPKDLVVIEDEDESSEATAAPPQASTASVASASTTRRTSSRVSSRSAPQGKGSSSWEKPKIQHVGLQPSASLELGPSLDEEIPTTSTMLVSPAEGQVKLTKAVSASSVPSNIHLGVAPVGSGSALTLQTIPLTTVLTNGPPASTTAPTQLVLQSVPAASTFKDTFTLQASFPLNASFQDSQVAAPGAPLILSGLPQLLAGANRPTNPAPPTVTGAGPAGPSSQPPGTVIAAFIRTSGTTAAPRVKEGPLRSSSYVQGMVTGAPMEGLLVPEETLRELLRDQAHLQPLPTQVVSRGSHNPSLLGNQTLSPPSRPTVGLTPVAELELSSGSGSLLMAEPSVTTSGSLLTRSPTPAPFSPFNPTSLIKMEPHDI
Sequence of HSF1 (Q00613 whole entry): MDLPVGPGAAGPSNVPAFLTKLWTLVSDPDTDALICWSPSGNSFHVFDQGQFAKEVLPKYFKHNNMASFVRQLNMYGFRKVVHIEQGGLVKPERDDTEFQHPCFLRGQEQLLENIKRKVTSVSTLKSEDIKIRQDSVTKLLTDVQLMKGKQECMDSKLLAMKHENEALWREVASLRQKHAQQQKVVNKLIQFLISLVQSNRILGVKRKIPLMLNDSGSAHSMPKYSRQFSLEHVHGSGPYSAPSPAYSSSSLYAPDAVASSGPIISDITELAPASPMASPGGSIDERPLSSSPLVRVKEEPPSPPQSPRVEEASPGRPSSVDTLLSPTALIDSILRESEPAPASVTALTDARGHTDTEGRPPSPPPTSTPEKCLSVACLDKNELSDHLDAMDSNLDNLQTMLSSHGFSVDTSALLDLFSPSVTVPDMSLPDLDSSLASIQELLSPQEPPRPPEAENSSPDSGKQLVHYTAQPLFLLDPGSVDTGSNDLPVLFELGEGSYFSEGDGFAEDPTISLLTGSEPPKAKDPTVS
Sequence of CRX (O43186 whole entry): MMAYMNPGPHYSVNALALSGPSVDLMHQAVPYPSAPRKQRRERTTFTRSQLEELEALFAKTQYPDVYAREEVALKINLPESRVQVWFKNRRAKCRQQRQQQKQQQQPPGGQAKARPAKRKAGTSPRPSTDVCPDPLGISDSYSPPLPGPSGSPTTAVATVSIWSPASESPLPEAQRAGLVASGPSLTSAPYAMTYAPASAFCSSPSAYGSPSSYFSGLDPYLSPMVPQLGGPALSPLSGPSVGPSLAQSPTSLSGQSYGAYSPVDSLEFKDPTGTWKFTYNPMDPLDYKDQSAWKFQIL
Sequence of ETV5 (P41161 whole entry): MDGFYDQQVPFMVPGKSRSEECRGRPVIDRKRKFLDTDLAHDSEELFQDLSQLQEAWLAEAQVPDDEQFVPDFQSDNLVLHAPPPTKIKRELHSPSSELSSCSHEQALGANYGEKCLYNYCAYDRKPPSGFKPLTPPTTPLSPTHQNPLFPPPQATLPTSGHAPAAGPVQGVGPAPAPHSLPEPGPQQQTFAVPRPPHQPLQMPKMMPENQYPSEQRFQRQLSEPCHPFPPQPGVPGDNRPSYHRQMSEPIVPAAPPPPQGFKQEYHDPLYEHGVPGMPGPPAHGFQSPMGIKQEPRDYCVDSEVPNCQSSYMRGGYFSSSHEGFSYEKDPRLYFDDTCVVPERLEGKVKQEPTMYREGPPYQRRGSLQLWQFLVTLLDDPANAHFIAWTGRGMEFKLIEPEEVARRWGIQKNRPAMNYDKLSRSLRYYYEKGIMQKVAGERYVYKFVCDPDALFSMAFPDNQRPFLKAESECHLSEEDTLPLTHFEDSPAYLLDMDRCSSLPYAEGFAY

Sequence	binding signal (FLI1)	binding signal (ELK1)	binding signal (GABPA)	binding signal (ERG)	binding signal (ELF1)	binding signal (EHF)	binding signal (SPI1)	binding signal (SPIB)	binding signal (ELK3)	binding signal (FEV)	binding signal (ETV5)	binding signal (HSF1)	binding signal (ELF4)	binding signal (ELK4)	binding signal (ETV2)	binding signal (ELF3)	binding signal (CRX)	binding signal (ETV1)
TAACCA	1.12 fold enrichment (6-mer frequency, TF over GST control)	1.12 fold enrichment (6-mer frequency, TF over GST control)	1.08 fold enrichment (6-mer frequency, TF over GST control)	1.12 fold enrichment (6-mer frequency, TF over GST control)	1.11 fold enrichment (6-mer frequency, TF over GST control)	1.15 fold enrichment (6-mer frequency, TF over GST control)	1.06 fold enrichment (6-mer frequency, TF over GST control)	1.11 fold enrichment (6-mer frequency, TF over GST control)	1.16 fold enrichment (6-mer frequency, TF over GST control)	1 fold enrichment (6-mer frequency, TF over GST control)	1.06 fold enrichment (6-mer frequency, TF over GST control)	1.16 fold enrichment (6-mer frequency, TF over GST control)	1.16 fold enrichment (6-mer frequency, TF over GST control)	1.04 fold enrichment (6-mer frequency, TF over GST control)	1.12 fold enrichment (6-mer frequency, TF over GST control)	1.1 fold enrichment (6-mer frequency, TF over GST control)	1.31 fold enrichment (6-mer frequency, TF over GST control)	1.02 fold enrichment (6-mer frequency, TF over GST control)
CTTTCG	1.1 fold enrichment (6-mer frequency, TF over GST control)	1.21 fold enrichment (6-mer frequency, TF over GST control)	1.26 fold enrichment (6-mer frequency, TF over GST control)	1.15 fold enrichment (6-mer frequency, TF over GST control)	1.3 fold enrichment (6-mer frequency, TF over GST control)	1.3 fold enrichment (6-mer frequency, TF over GST control)	1.23 fold enrichment (6-mer frequency, TF over GST control)	1.39 fold enrichment (6-mer frequency, TF over GST control)	1.27 fold enrichment (6-mer frequency, TF over GST control)	1.26 fold enrichment (6-mer frequency, TF over GST control)	1.27 fold enrichment (6-mer frequency, TF over GST control)	1.65 fold enrichment (6-mer frequency, TF over GST control)	1.19 fold enrichment (6-mer frequency, TF over GST control)	1.4 fold enrichment (6-mer frequency, TF over GST control)	1.3 fold enrichment (6-mer frequency, TF over GST control)	1.4 fold enrichment (6-mer frequency, TF over GST control)	1.37 fold enrichment (6-mer frequency, TF over GST control)	1.36 fold enrichment (6-mer frequency, TF over GST control)
